The values below come from PubChem BioAssay.

Molecules are shown by their SMILES.

The test system of the assay is Plasmodium falciparum Sir2 (PF13_0152, Sir2A). Briefly: Plasmodium falciparum Sir2A binding compounds – biochemical, small-molecule microarray, 635 nm fluorescence, primary screen (AID 1098).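 Note: score merges spot fluorescence intensity with its signal-to-noise ratio.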 As to conditions: fluorescence 635 nm, higher = more signal.
Compound `Cc1ccccc1C(O)C1C=CC2C(=O)N(C)C(=O)C2N1Nc1ccccc1` (stereo not given) displayed a composite z-score of 1.06. As to `COc1cc(CO)ccc1OC(C)=O`, the composite z-score turned out to be 0.144.

As for `CC(=CC1CCCCC1)[C@@H](NC(=O)c1ccc(C(F)(F)F)cc1)c1ccc(-c2ccccc2)cc1`, the composite z-score is -0.0411. To `COc1ccc([Si](C)(C)[C@H]2[C@H](CCn3cc([C@H](O)c4ccccc4)nn3)O[C@@]3(C(=O)N(Cc4cccc(N5CCC5=O)c4)c4ccccc43)[C@@H]2C)cc1` belongs 1.32; to `CCCC[C@H]1OB(O)C[C@H]2C1=C(C)C[C@H]1C(=O)N(Cc3ccccc3)C(=O)[C@H]12`, 0.148. The result for `CC(C)NC(=O)[C@@H]1c2ccccc2C(=O)N(Cc2ccccc2)[C@H]1c1ccc(CO)cc1` reads 1.62; that for `[N-]=[N+]=NCc1ccccc1C[C@]1(C(=O)NCC(O)CO)N=C(c2ccc(OCCCO)cc2)O[C@H]1c1ccccc1N=[N+]=[N-]` (stereo not given in full), 0.3; that for `C=CCC(OC(C)=O)[C@@H]1[C@@H](N(Cc2ccc(-c3ccccc3)cc2)C(=O)Cc2ccc(F)cc2)c2cc(OCCCO)ccc2N1C(=O)c1ccc2ccccc2n1` (stereo not given in full), 0.295. The result for `CO[C@H]1O[C@H](CO)[C@@H](OC(=O)Nc2ccc(Oc3ccccc3)cc2)[C@H](OC(=O)Nc2ccccc2)[C@H]1OC(=O)Nc1ccccc1` reads 1.5; that for `CC(C)C(O)C1C=CC2C(=O)N(c3ccccc3)C(=O)C2N1Nc1ccc(C#N)cc1` (stereo not given), 1.08.

The compound `CC(C)c1ccc(NN2C(C(O)c3c(F)cccc3Cl)C=CC3C(=O)N(c4ccccc4)C(=O)C32)cc1` (stereo not given) returned a composite z-score of 0.683. Consider `O=C(NCc1ccccc1)[C@]1(CCS(=O)(=O)c2ccccc2)N=C(c2ccc(OCCCO)cc2)O[C@@H]1c1ccccc1`, for which the composite z-score amounted to 1.31. The result for `COc1ccc([Si](C)(C)[C@H]2[C@H](CCn3cc(CCO)nn3)O[C@@]3(C(=O)N(Cc4ccc(N5CCOC5=O)cc4)c4ccccc43)[C@@H]2C)cc1` reads 1.51.

The compound `COCCOC(=O)N1C(=O)[C@@]2(c3cc(C#CC4=CCCCC4)ccc31)[C@H](C(=O)N1CCc3cc(OC)c(OC)cc3C1)[C@H]1C(=O)O[C@H](c3ccccc3)[C@H](c3ccccc3)N1[C@@H]2c1ccccc1OCCO` yielded a composite z-score of 0.763.

With `Cc1ccccc1C(O)C1C=CC2C(=O)N(C)C(=O)C2N1N1CCCCC1` (stereo not given), the composite z-score is 1.29. To `CCCCC(O)C1C=CC2C(=O)N(C3CCCCC3)C(=O)C2N1Nc1ccc(OC)cc1` (stereo not given) belongs 0.637; to `O=C(CCN1CCOCC1)c1cccc(O)c1`, 1.63. To `C=C(COC)C(=O)CC[C@@H](OC(=O)c1cccnc1)c1ccc(CO)o1` belongs 0.691; to `O=C1c2ccccc2[C@@]2(Cc3ccccc3N(Cc3ccccc3)C2=O)[C@H](c2ccc(CO)cc2)N1C1CCCCC1`, 1.3. The result for `Cc1ccc(S[C@]2(C(=O)NC3CC3)CC(=O)N(C3CCCCC3)[C@@H]2c2ccc(CO)cc2I)cc1` reads 1.19; that for `CCOC(=O)C[C@H]1[C@H](OC(=O)c2ccccc2-c2ccccc2)[C@@H](NC(=O)c2ccc3ccccc3c2)c2cc(OCCCO)ccc2N1C(=O)c1ccc2ccccc2n1`, -0.0144. For `C[C@H]1NC(=O)[C@H](Cc2ccccc2)NC(=O)[C@@]23C(=O)N[C@@H](Cc4ccccc4)C2[C@H](C)[C@@]2(C)O[C@H]2C3/C=C/C/C=C\CNC1=O` (stereo not given in full), the composite z-score amounted to 0.444.

`COC(=O)C(CC#Cc1ccc2c(c1)[C@]1(C(=O)N2)[C@H](C(=O)NC[C@H](O)c2ccccc2)[C@H]2C(=O)O[C@H](c3ccccc3)[C@H](c3ccccc3)N2[C@@H]1c1ccc(OCCO)cc1)C(=O)OC`: the composite z-score is 1.71. Compound `COC(=O)[C@]1(Cc2ccccc2N=[N+]=[N-])N=C(c2ccc(OCCCO)cc2)O[C@@H]1c1ccccc1N=[N+]=[N-]` registered a composite z-score of 1.35. The result for `COCCOC(=O)N1C(=O)[C@@]2(c3cc(C#CCCO)ccc31)[C@H](C(=O)NC[C@H](O)c1ccccc1)[C@H]1C(=O)O[C@H](c3ccccc3)[C@H](c3ccccc3)N1[C@@H]2c1ccc(O)cc1` reads 0.0479. The result for `C=CCC(OC(C)=O)[C@@H]1[C@@H](N(Cc2cccc3ccccc23)C(=O)c2cccc3ccccc23)c2cc(OCCCO)ccc2N1C(=O)c1ccc2ccccc2n1` (stereo not given in full) reads -0.0758. To `O=C1C2C=CC(C(O)c3ccc(B(O)O)cc3)N(Nc3ccccc3)C2C(=O)N1c1ccccc1` (stereo not given) belongs -0.0545.

As to `C=C[C@H](COC(C)=O)N(Cc1ccc(OC(C)=O)c(OC)c1)S(=O)(=O)c1ccc(Br)cc1`, the composite z-score is 0.723. To `CC(C)Cc1ccc(CN2CC[C@@H](NS(=O)(=O)c3ccccc3)C2)cc1` belongs -0.265; to `O=C1OCC=C[C@H]2OC34C=CCN(c5ccc6ccccc6c5)C(=O)[C@H]3N(CCCO)C(=O)[C@@H]4[C@@H]12` (stereo not given in full), 1.17. For the compound `[N-]=[N+]=NCc1ccccc1C[C@]1(C(=O)O)N=C(c2ccc(OCCCO)cc2)O[C@H]1c1ccccc1CN=[N+]=[N-]`, the composite z-score turned out to be 1.07. The result for `COCCOC(=O)N1C(=O)[C@@]2(c3cc(C#CCC(C(=O)OC)C(=O)OC)ccc31)[C@H](c1ccccc1OCCO)N1[C@H](c3ccccc3)[C@H](c3ccccc3)OC(=O)[C@H]1[C@@H]2C(N)=O` reads 1.38; that for `COCC1=C2[C@@H](CCc3ccccc3)OB(O)C[C@@H]2[C@@H]2C(=O)N(Cc3ccccc3)C(=O)[C@@H]2C1`, 0.174. The result for `CC(C)NC(=O)[C@@H]1c2ccccc2C(=O)N(Cc2ccccc2Cl)[C@H]1c1ccc(CO)cc1` reads 0.284; that for `COc1cc2c(cc1OC)CN(C(=O)[C@@H]1[C@H]3C(=O)O[C@H](c4ccccc4)[C@H](c4ccccc4)N3[C@H](c3ccccc3OCCO)[C@@]13C(=O)Nc1ccc(C#CCNC(N)=O)cc13)CC2`, 1.58.
